In the library only some 21% were active in any assay of this set; here they are far more common.
Cycloheximide cs = counter-screen for Shiga toxin inhibitors: cycloheximide protein synthesis inhibition. cell reporter, cycloheximide protein synthesis inhibition counterscreen. max response, %. actives 12% (n = 300,000). AID 2314; in the data active means max response mostly above about 13%, no sharp cut-off; inactive means mostly below about 14%; further: read at 38.3 µM for the half of the compounds with a filed dose; 0% is about no effect
Pf growth 96h = P. falciparum growth inhibition at 96 hour, primary screen for plastid delayed-death inhibitors; P. falciparum luciferase reporter growth, 96 h; Potency, µM (titrated, usually from 28.7 µM), for the others: at the top dose activity change, negative = inhibition, most hits filed as inhibitors; actives 6.9% (n = 320,000); AID 504834; further: potency means the concentration at half of the fitted maximal effect; on the % scale 0 is the no-effect control and ±100 the full control effect
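Two-generation exposure (96 h) targets delayed-death phenotype. Reporter parasites carrying integrated firefly luciferase, in red cells at 2% hematocrit and 0.05% parasitemia final, kept at 37 C, 5% CO2; luminescence loss indicates inhibition.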
HCV inhibitor = blocks hepatitis C virus | Huh7.5.1 HCVcc-Cre infection, luciferase reporter, 44 h | Potency, µM (series often up to 41.8 µM), for the others: top-dose activity change, negative = inhibition, actives largely listed as inhibitors | actives 3.4% (n = 340,000) | AID 651820; further: potency means the concentration at half of the fitted maximal effect; on the % scale 0 is the no-effect control and ±100 the full control effect
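Compounds are dispensed onto cells plated 4 h earlier at 1,000 per well, with HCVcc-Cre virus (about 0.5 moi) added next. Following 44 h of culture, luminescent signal is measured for 15 sec after 15 min with substrate at room temperature.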
Pf growth 48h = inhibits P. falciparum growth in the first generation, 48 h; P. falciparum luciferase growth in erythrocytes, 48 h; Potency, µM (highest dose often 28.7 µM), inactives show at the highest dose activity change, negative = inhibition, hits mostly inhibitors; actives 5.9% (n = 310,000); AID 504832; further: potency means the concentration at half of the fitted maximal effect; on the % scale 0 is the no-effect control and ±100 the full control effect
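First compound was added to culture medium, then infected red cells at 0.1% parasitemia and 2% hematocrit (final). After incubation at 37 C under 5% CO2, luciferase detection reagent was dispensed and light output recorded.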
HCMV antiviral = human cytomegalovirus inhibition; HFF cells, HCMV-luciferase reporter, 72 h; stronger effect = lower value; activity change, negative = inhibition, % at 57.5 µM; actives 4.5% (n = 410,000); AID 1259415; in the data active means activity change below about -60%; inconclusive means no clear call, values can overlap the other calls; inactive means above about -39%; further: on the % scale 0 is the no-effect control and ±100 the full control effect
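Two compound doses tested in HFFs infected with HCMV-luciferase, MOI 1 PFU/cell, 72 h at 37C. Lysate luminescence read with OneGlo; data normalized against buffer-only and 10uM Salinomycin inhibitor controls.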
Shiga inhibitor = Shiga toxin inhibition. actives 9.2% (n = 290,000). AID 2315. inhibition, % at 38.7 µM. Vero cells, Shiga toxin protein synthesis inhibition reporter; in the data active means inhibition mostly above about 28%, no sharp cut-off; inactive means mostly below about 43%; further: 0% is about no effect
Active calls of the source: *; ? = inconclusive; / = no result shown; + = active, no number; [ ] = dose if it differs, or a comment. Unless noted, the call rests on the fitted dose curve; in most records, active means well fitted inhibition curve with a large enough effect; inconclusive means small, poorly fitted or top-dose-only effect, or another doubt; inactive means no such curve, though single readings can be large or run the other way.

SMILES	Cycloheximide cs	Pf growth 96h	HCV inhibitor	Pf growth 48h	HCMV antiviral	Shiga inhibitor
COc1ccc(S(=O)(=O)NCCc2sc(-c3cccnc3)nc2C)cc1	/	/	/	/	-6	/
OCc1nc2ccccc2n1CCOc1ccccc1	/	/	19%	/	0	/
CS(=O)(=O)c1ccc2nc(NC(=O)Nc3ccccc3F)sc2c1	61*	-9%	7%	223%	89	73*
O=C(Nc1ccc2c3c(cccc13)CC2)c1ccco1	19*	/	0%	49%	-16	53
O=C(NCCCN1CCN(c2ccccc2F)CC1)c1sc2ncccc2c1-n1cccc1	/	/	/	/	-19	/
CCOC(=O)N1CCN(C(=O)c2sc3nc(-c4ccc(F)cc4)cn3c2C)CC1	-5	-5%	-17%	/	-21	-11
CCCC(=O)Nc1ccc2oc(=O)ccc2c1	9	?	20%	-21%	?	7
CC1CCC(NC(=O)c2cc(C3CC3)nn2-c2ccccc2)CC1 (stereo not drawn)	/	?	-21%	?	5	/
CCCN1C(=O)c2[nH]nc(-c3ccccc3O)c2C1c1cccc(OCc2ccccc2)c1 (stereo not drawn)	/	/	/	/	-13	/
O=C1COc2ccc(C(=O)COC(=O)c3cc(S(=O)(=O)N4CCOCC4)ccc3F)cc2N1	-5	14%	-17%	?	34	-15
CCCC(=O)N1CCN(c2nc3ccc(F)cc3s2)CC1	/	/	/	/	-5	/
O=C(C1CCN(c2nc3ccccc3[nH]2)CC1)N1CCN(c2ccccc2)CC1	/	/	/	/	0	/
C/C(=N\N1CCN(C2c3ccccc3-c3ccccc32)CC1)c1cccnc1	-2	-24%	-14%	?	22	-14
CC1(C(=O)NS(=O)(=O)c2ccccc2Cl)CCN1C(=O)c1ccccc1 (stereo not drawn)	/	/	/	/	2	/
CCOc1ccc(S(=O)(=O)N2CCN(CC)CC2)cc1NC(=O)c1ccccc1F	-5	-32%	-15%	-4%	-84*	-8
CC1(C)CC(=O)C2=C(C1)N(CCN1CCOCC1)C1=C(C(=O)CC(C)(C)C1)C2c1ccc(Cl)cc1	1	?	0%	5.2µM*	-4	-12
CCCC(=O)NCC(c1ccc2c(c1)OCO2)N1CCN(c2ccc(F)cc2)CC1 (stereo not drawn)	/	/	/	/	-3	/
Fc1ccccc1-c1csc(-c2cccnc2)n1	48*	78%	-6%	116%	11	38*
O=S(=O)(Nc1nc2ccccc2nc1N1CCc2ccccc2C1)c1ccc(Br)cc1	44*	82%	5%	196%	195	33*
Cc1cc2cc(CCNC(=O)c3ccc(C)c([N+](=O)[O-])c3)c(=O)[nH]c2cc1C	-3	?	3%	-29%	35	-10
Cn1cccc1/C=N/NC(=O)c1ccccn1	31*	200%	-15%	-86%	0	84*
O=[N+]([O-])c1ccc(-n2cc(-c3ccccc3)nn2)cc1	14*	70%	4%	54%	-13	11
Cc1nc2ccccc2c(=O)n1-c1ccc(NS(=O)(=O)c2ccc(F)cc2)cc1	/	?	?	?	-9	/
N#C/C(=C/c1ccc(N2CCCCC2)o1)C(=O)Nc1ccc2ccccc2c1	40*	?	10µM*	?	?	88*
CCOC(=O)N1CCN(S(=O)(=O)c2ccc(C(=O)N(CCCN(C)C)c3nc4ccc(Cl)cc4s3)cc2)CC1	-6	-1%	11µM*	?	8	-23
SMILES	Cycloheximide cs	Pf growth 96h	HCV inhibitor	Pf growth 48h	HCMV antiviral	Shiga inhibitor
COc1ccccc1C(=O)NCC(c1ccc(N(C)C)cc1)N1CCc2ccccc21 (stereo not drawn)	/	/	/	/	-30	/
Cc1cccc(NC(=O)C2CCCN(S(=O)(=O)c3ccc4[nH]c(=O)ccc4c3)C2)c1 (stereo not drawn)	-3	?	-20%	?	21	-3
O=C(NCc1ccc(F)cc1)c1noc2c1CCCCC2	21*	?	?	31%	21	32
CC(C)C(=O)Nc1cccc(NC(=S)NC(=O)c2cccs2)c1	33*	31%	-34%	99%	62	75*
C=CCN1CC(c2nc3ccccc3n2CCOc2ccccc2)CC1=O (stereo not drawn)	-3	35%	1%	12µM*	39	-24
O=C(NC1CC2CCCC(C1)N2S(=O)(=O)c1ccccc1)c1ccco1 (stereo not drawn)	-5	10%	3%	?	-14	-9
Cc1cc(C)c(NC(=O)CN2C(=O)c3cccnc3Oc3ccc(C)cc32)c(C)c1	/	/	/	/	-10	/
Cc1ccccc1OCC(=O)OCC(=O)NCc1ccccc1Cl	/	/	-8%	/	-18	/
O=C(c1cc(-c2cccs2)on1)N1CCOCC1	37*	?	12%	221%	63	104*
Cc1ccc2c(=O)cc(C(=O)Nc3ccc(S(=O)(=O)Nc4onc(C)c4C)cc3)oc2c1	-5	24%	18%	27%	-38	-6
N#Cc1ccc(-c2ccc(OCC(=O)NCC(=O)Nc3ccc(F)c(F)c3F)cc2)cc1	2	-2%	4%	5%	-60*	9
CCCC(=O)Nc1nnc(SCC(=O)N2CCCCC2)s1	-4	7%	?	7%	-12	-4
CCc1ccc(-n2nc3cc(C)c(NC(=O)c4cc(OC)cc(OC)c4)cc3n2)cc1	/	/	/	/	13	/
N#Cc1ccc(S(=O)(=O)N2CCN(S(=O)(=O)c3ccc4c(c3)OCCO4)CC2)cc1	-2	/	/	/	/	22
COc1ccc(OCC(=O)N/N=C2\CCCc3ccccc32)cc1	0	?	5%	30%	1	-21
CC(=O)c1ccc(OCC(=O)NCC2(N3CCCCC3)CCCCC2)cc1	-4	?	-1%	?	-25	-5
COc1cccc(CSc2nc3n(n2)C(c2cccc(F)c2)C(C(=O)Nc2ccccc2C)=C(C)N3)c1 (stereo not drawn)	/	/	/	/	6	/
COc1ccc(NC(=O)c2scc(S(=O)(=O)C(C)C)c2N)cc1	35*	244%	-1%	146%	55	75*
Cn1c2c(c(=O)[nH]c1=O)C(c1ccc(O)cc1)C1=C(N2)c2ccccc2C1=O (stereo not drawn)	7	81%	?	-25%	-99*	-11
CCSc1ncnc2sc(C)c(C)c12	-5	7%	5%	25%	30	-6
O=C(c1ccccc1)c1ccc[nH]1	/	/	14%	/	8	/
COc1ccc(NC(=O)CN2CCC(C(=O)c3ccc(F)cc3)CC2)c(OC)c1	-3	17%	-15%	-16%	2	-4
